From PubChem BioAssay
HttQ103 aggreg – reduces HttQ103-GFP aggregates in PC12 cells; PC12 HttQ103-GFP aggregates, Acumen cytometry, 40 h; 220,000 tested, 1.1% active; Potency, µM (highest dose often 46.1 µM), most hits filed as inhibitors; active = well fitted curve in the direction sought with a large enough effect; inconclusive = small, poorly fitted or top-dose-only effect, or another doubt; inactive = no such curve, though single readings can be large; an effect the other way counts as inactive or inconclusive; note: nearly all actives have a fitted effect of over 60% in size
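Read-out: GFP aggregate count by laser scanning cytometer (488 nm excitation, 500-530 nm emission, 1–25 µm objects >6 SD above background). Cells: PC12, inducible HTTex1-Q103-GFP, 100 nM tebufenozide; compounds titrated.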
ALDH1A1 inh – blocks purified human ALDH1A1 activity | 220,000 tested, 7.3% active | Purified ALDH1A1, NADH fluorescence, propionaldehyde substrate | Potency, µM (highest dose often 75.3 µM), hits mostly inhibitors
Target sequence (P00352 whole entry, looked up): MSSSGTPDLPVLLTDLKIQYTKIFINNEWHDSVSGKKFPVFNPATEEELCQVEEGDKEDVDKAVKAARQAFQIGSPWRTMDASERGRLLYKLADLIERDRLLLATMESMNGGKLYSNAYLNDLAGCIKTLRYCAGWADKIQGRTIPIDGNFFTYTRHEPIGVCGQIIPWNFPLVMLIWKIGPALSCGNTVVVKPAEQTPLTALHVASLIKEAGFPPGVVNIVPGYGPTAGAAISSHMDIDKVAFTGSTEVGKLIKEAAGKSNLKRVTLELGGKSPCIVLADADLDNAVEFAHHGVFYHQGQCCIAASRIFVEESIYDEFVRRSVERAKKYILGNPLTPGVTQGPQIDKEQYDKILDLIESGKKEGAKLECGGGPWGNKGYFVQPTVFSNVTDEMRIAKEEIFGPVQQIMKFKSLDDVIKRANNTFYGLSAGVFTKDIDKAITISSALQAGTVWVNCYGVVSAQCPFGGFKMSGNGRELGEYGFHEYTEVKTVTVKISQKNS
CBFb-RUNX1 inh – inhibitors of human CBF-beta and RUNX1 interaction; Potency, µM (highest dose often 59.8 µM), actives largely listed as inhibitors; AlphaScreen CBFb-His/RUNX1-biotin binding, biochemical; AID 1477; 230,000 tested, under 10 active; Q01196+Q13951; active = well fitted curve in the direction sought with a large enough effect; inconclusive = small, poorly fitted or top-dose-only effect, or another doubt; inactive = no such curve, though single readings can be large; an effect the other way counts as inactive or inconclusive
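Room-temperature protein-protein interaction test with 30 nM each of His-tagged CBF-beta and biotinylated RUNX1, 15 min with compound, then 90 min with nickel plus streptavidin beads. Signal read in AlphaScreen mode.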
JMJD2E inh – inhibitors of human JMJD2E histone demethylase; Potency, µM (series often up to 57.1 µM), hits mostly inhibitors; 230,000 tested, 1.6% active; B2RXH2; JMJD2E catalytic domain, FDH-coupled NADH fluorescence (FDH is formaldehyde dehydrogenase); note: nearly all actives have a fitted effect of over 50% in size
HTT ATP protect – Huntington cell model cytoprotection by ATP luminescence. PC12 HTT-Q103 induced, cytoprotection, ATP luminescence, 40 h. Potency, µM (doses to about 56.4 µM), actives largely listed as activators. 230,000 tested, 0.14% active; active = well fitted curve in the direction sought with a large enough effect; inconclusive = small, poorly fitted or top-dose-only effect, or another doubt; inactive = no such curve, though single readings can be large; an effect the other way counts as inactive or inconclusive; note: nearly all actives have a fitted effect of over 45% in size
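PC12 cells with ecdysone-inducible HTT exon 1 Q103-GFP, induced with 100 nM tebufenozide and co-treated with library compounds in a dose series (1536-well, 1500 cells/well). Cytoprotection read as ATP content by ATPlite luminescence.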
HPGD block – inhibitors of human 15-hydroxyprostaglandin dehydrogenase (HPGD); P15428; 150,000 tested, 4.3% active; AID 894; Potency, µM, hits mostly inhibitors; purified HPGD, NADH fluorescence kinetic, PGE2 substrate
Target sequence (P15428 whole entry, looked up): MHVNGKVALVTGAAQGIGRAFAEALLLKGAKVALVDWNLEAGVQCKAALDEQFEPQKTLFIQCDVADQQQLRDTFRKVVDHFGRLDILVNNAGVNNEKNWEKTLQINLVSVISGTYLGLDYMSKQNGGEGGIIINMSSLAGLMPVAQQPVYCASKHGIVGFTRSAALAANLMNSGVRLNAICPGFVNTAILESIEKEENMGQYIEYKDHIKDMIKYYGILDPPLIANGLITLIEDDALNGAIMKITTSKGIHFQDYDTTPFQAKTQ
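20 nM HPGD preincubated 15 min at room temperature with compound in 50 mM Tris-HCl pH 8, 0.01% Tween 20. Started with 1 mM NAD+ and 30 uM prostaglandin E2; NADH fluorescence (360/450 nm) read 5 times over 30-s intervals, last minus first.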
Of the large screens only hits and unclear results are named; the others gave an inactive call. A selection: hits, their analogues and other compounds. The true share with any hit is near 9.8%. Unless noted, calls come from the whole dose curve; as a rule, active = well fitted inhibition curve with a large enough effect (not every such curve was filed as active); inconclusive = small, poorly fitted or top-dose-only effect, or another doubt; inactive = no such curve, though single readings can be large or run the other way.

CC(=O)Nc1ccc(NC(=O)c2ccc(NS(=O)(=O)c3cc(C(C)(C)C)ccc3C)cc2)cc1	HttQ103 aggreg inconclusive, ALDH1A1 inh inconclusive, JMJD2E inh inconclusive (no result: HPGD block)
CCOC(=O)c1snc(-c2ccc(F)cc2)c1N	ALDH1A1 inh 10µM, JMJD2E inh inconclusive, HPGD block inconclusive
CC(=O)Oc1ccc(N2C(=O)C3C4C=CC(O4)C3C2=O)cc1 (stereo not given)	HttQ103 aggreg inconclusive, ALDH1A1 inh 0.447µM, HPGD block 31.6µM
COC(=O)Cc1[nH]nc2c1C1(C(=O)N(Cc3ccc(Cl)cc3)c3ccccc31)C(C#N)=C(N)O2 (stereo not given)	ALDH1A1 inh inconclusive
Cc1ccc(CNC(=O)CCCNS(=O)(=O)c2cccc3nonc23)cc1	ALDH1A1 inh 7.08µM
CCSC1=C(C#N)C(c2ccccc2Cl)CC(=O)N1 (stereo not given)	ALDH1A1 inh inconclusive
CN(C)c1ccc(/C=N/NC(=O)c2ccccc2)cc1	ALDH1A1 inh inconclusive (no result: HttQ103 aggreg, HTT ATP protect, HPGD block)
CC(On1nnc2ccccc21)C(=O)N1CCN(Cc2ccccc2)CC1 (stereo not given)	HttQ103 aggreg inconclusive, HTT ATP protect 0.71µM (no result: HPGD block)
O=C(NCC1CCCO1)c1cccc(N2CCCC2=O)c1 (stereo not given)	none
CCOC(=O)c1ccc(N2C(=O)CC(NC3CCN(C(=O)c4cccc(Cl)c4)CC3)C2=O)cc1 (stereo not given)	ALDH1A1 inh 12.6µM, HTT ATP protect inconclusive
COc1ccc(C(=O)/C=C2/c3ccccc3CC(C)(C)N2C)cc1OC	HttQ103 aggreg inconclusive, ALDH1A1 inh 24µM, CBFb-RUNX1 inh inconclusive
CC(=O)O[C@@H](C)C#C[Si](C)(C)c1ccccc1	none (no result: HttQ103 aggreg)
Nc1ccc(N(c2ccccc2)c2ccc(N)cc2)cc1	ALDH1A1 inh 8.91µM, CBFb-RUNX1 inh inconclusive, JMJD2E inh inconclusive
COc1ccc(/C=C(/CC(=O)NCc2ccc(Cl)cc2)c2nc3ccccc3s2)cc1	HttQ103 aggreg inconclusive, ALDH1A1 inh inconclusive, HPGD block inconclusive (no result: JMJD2E inh)
COCCn1nnnc1C(c1ccc(OC)cc1OC)N1CCN(c2ccccc2)CC1 (stereo not given)	ALDH1A1 inh 7.94µM
COc1ccc(Oc2ncc3ncc(=O)n(Cc4cccc(OC)c4)c3n2)cc1	HPGD block 18µM (no result: HttQ103 aggreg, CBFb-RUNX1 inh, JMJD2E inh)
O=C(NCc1ccco1)c1ccc([N+](=O)[O-])o1	HttQ103 aggreg inconclusive, CBFb-RUNX1 inh inconclusive (no result: HPGD block)
Cc1ccc(NC(=O)CCC(=O)c2cccs2)cc1	ALDH1A1 inh inconclusive
O=c1ccn(CCc2c[nH]c3ccccc23)c2c1CCCC2	ALDH1A1 inh 14.1µM (no result: HPGD block)
COC(=O)c1c(NC(=O)COC(=O)c2ccc(NC(=O)CC#N)cc2)sc2c1CCCCC2	ALDH1A1 inh inconclusive, JMJD2E inh 5µM (no result: HPGD block)
S=C(Nc1cccnc1)Nc1cccc2cnccc12	ALDH1A1 inh 13µM, JMJD2E inh 14µM (no result: HPGD block)
C/C(=N\NC(=S)NC1CCCCC1)c1ccc(O)cc1	ALDH1A1 inh 14.1µM (no result: HPGD block)
CCCCNS(=O)(=O)c1ccc2nc(SCC(N)=O)[nH]c2c1	none (no result: ALDH1A1 inh, HPGD block)
Cc1ccc(C)c2c1[nH]c1ccccc12	none
Cc1ccc(-c2nn(CCC(=O)O)cc2/C=C\C(=O)c2ccc(Br)cc2)cc1	ALDH1A1 inh inconclusive (no result: HPGD block)
CCc1ccc2c(c1)C(=O)C(=O)N2CC(=O)Nc1ccc(NC(=O)c2ccccn2)cc1	ALDH1A1 inh 0.22µM (no result: HPGD block)
O=[N+]([O-])c1ccc(NC2CCN(Cc3ccccc3)CC2)c([N+](=O)[O-])c1	none (no result: HPGD block)
Cn1c(=O)c(=O)n(C)c2cc(S(=O)(=O)Nc3ccc4c(c3)OCCO4)ccc21	HPGD block 25µM
CCn1c(C)cc(/C=C2/NC(=O)N(Cc3ccccc3F)C2=O)c1C	ALDH1A1 inh 1.8µM, JMJD2E inh inconclusive, HPGD block inconclusive (no result: HTT ATP protect)
O=C1c2ccccc2-c2onc3ccc(N4CCCC4)c1c23	ALDH1A1 inh 22.4µM, JMJD2E inh 17.8µM (no result: CBFb-RUNX1 inh, HPGD block)
CCCCC1=CC2=C(c3ccco3)C(=O)C(C)(OC(=O)c3ccc(OC)cc3)C(=O)C2=CN1CCOC (stereo not given)	none
Cc1nn(-c2ccccc2)c(Cl)c1C(=O)NCc1cccs1	HPGD block 10µM
CC1(C)[C@@H]2CC[C@]1(C)[C@@H](OC(=O)CSC#N)C2	ALDH1A1 inh 1.8µM (no result: CBFb-RUNX1 inh, JMJD2E inh)
O=C(NCc1ccco1)c1csc2c1CCCCC2	ALDH1A1 inh inconclusive, HPGD block 6.3µM
O=C(CSc1nc2[nH]ncc2c(=O)[nH]1)c1ccc(Cl)cc1	ALDH1A1 inh 2.51µM (no result: HPGD block)
O=c1c2c(nc3c(-c4ccc(Cl)cc4)c[nH]n13)CCC2	HttQ103 aggreg inconclusive, ALDH1A1 inh inconclusive, CBFb-RUNX1 inh inconclusive, JMJD2E inh inconclusive (no result: HPGD block)
CCOc1cccc(N2C(=O)CC(n3cnc4ccccc43)C2=O)c1 (stereo not given)	none
O=C(CCl)Nc1ccc2c(c1)OCO2	HttQ103 aggreg inconclusive, ALDH1A1 inh 1.6µM (no result: HPGD block)
CCCOc1ccc(-c2nn(-c3ccccc3)cc2/C=C2\SC(N)=NC2=O)cc1	JMJD2E inh inconclusive, HPGD block inconclusive
Cc1cccc(Nc2ccncc2S(=O)(=O)NC(=O)NC(C)C)c1	JMJD2E inh inconclusive
Cc1ccc(S(=O)(=O)N2CCN(C(=O)CCC(=O)NCCc3ccc(F)cc3)CC2)cc1	none (no result: HPGD block)
COc1ccc(Cn2c(=O)c3[nH]cnc3n(-c3ccc(C)cc3)c2=O)cc1	JMJD2E inh inconclusive (no result: ALDH1A1 inh, HPGD block)
O=C(CSc1nnc(-c2ccncc2)n1Cc1ccco1)OC1CCCCC1	ALDH1A1 inh inconclusive
COc1ccc(Cl)cc1-n1c(C)cc(C(=O)O)c1C	ALDH1A1 inh inconclusive, HPGD block 12.6µM
Cc1ccsc1/C=N/n1c(-c2cccnc2)n[nH]c1=S	ALDH1A1 inh inconclusive, HPGD block inconclusive
CCc1nnc(NS(=O)(=O)c2ccc(N/C=C\C(=O)c3ccc(F)cc3)cc2)s1	ALDH1A1 inh inconclusive, JMJD2E inh inconclusive (no result: HttQ103 aggreg, HTT ATP protect, HPGD block)
COc1ccccc1-c1nnc2sc(COc3ccc(Cl)cc3)nn12	HttQ103 aggreg inconclusive
O=C(O)c1cc(=O)[nH]c2c(Cl)cccc12	JMJD2E inh inconclusive (no result: HPGD block)
N#CC1=C2SCC(O)(c3ccccc3)N2C(=O)CC1c1ccccc1F (stereo not given)	ALDH1A1 inh inconclusive
Cc1ccc2c(c1)NCC(C(=O)NC1CCCCC1)O2 (stereo not given)	HPGD block 13µM
Cc1ccc(SCCC(=O)NCc2ccco2)cc1	HPGD block 28µM
Cc1ccccc1NC(=O)CC1SC(=O)N(c2ccccc2)C1=O (stereo not given)	ALDH1A1 inh 15.8µM, HPGD block inconclusive
CCC(=O)Oc1oc(-c2ccccc2)nc1C=Nc1ccc(C)cc1	none (no result: ALDH1A1 inh, HPGD block)
O=C1c2cccc3cccc(c23)C(=O)N1OS(=O)(=O)c1ccc(Cl)cc1	ALDH1A1 inh inconclusive, JMJD2E inh inconclusive, HPGD block inconclusive
Cc1ccsc1C(=O)N1CCCC(CCC(=O)NCc2ccc(F)c(F)c2)C1 (stereo not given)	ALDH1A1 inh inconclusive (no result: HPGD block)
O=C1[C@@H]2[C@H]3[C@H](O)[C@H](O)C/C(=N/OCc4ccccc4)[C@H]3CC[C@H]2C(=O)N1c1ccc(F)cc1F	HTT ATP protect inconclusive (no result: HttQ103 aggreg, JMJD2E inh, HPGD block)
COc1ccc(C)cc1NC(=O)CSc1nnnn1Cc1ccccc1	none
Fc1ccc(-c2csc(=S)[nH]2)cc1	ALDH1A1 inh 3.55µM (no result: HPGD block)
O=C(Nc1nnc(COc2ccc(Cl)cc2)s1)c1ccco1	ALDH1A1 inh 3.2µM, JMJD2E inh inconclusive (no result: HPGD block)
CCOC(=O)c1cccc(NC(=O)CSc2nnc(-c3ccoc3C)n2CCOC)c1	ALDH1A1 inh 20µM
Cc1ccc2[nH]c(=O)c3cc(C(=O)N(C)c4ccccc4C)sc3c2c1	none (no result: ALDH1A1 inh, HPGD block)
Cc1c(Cl)cnc(NC(=O)COC(=O)C(NC(=O)c2ccco2)C(C)C)c1Cl (stereo not given)	ALDH1A1 inh 11µM
